Compound activity from PubChem.
M1 PAM parental: nonselective activator or artifact in parental CHO-K1 calcium assay; ATP EC20, Fluo-8 calcium fluorescence; 0% at ATP EC20, 100% at ATP max; activation, % at 3 µM; 360,000 compounds, 0.02% hits;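 active = activation above the run cutoff, the mean activation of all test compounds plus 3 SD, cut at about 40% in these data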;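 note: peak over basal fluorescence ratio in a 140 s read after ATP addition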
M1 antag: blocks human M1 muscarinic receptor; P11229; CHO-K1 hM1, Fluo-8 calcium fluorescence, ACh EC80 antagonist; inhibition, % at 3 µM; 360,000 compounds, 1.3% hits; AID 588852;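 active = percent inhibition above its own plate's cutoff, namely the mean of that plate's compound wells plus 3 SD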;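 note: peak over basal fluorescence ratio during 140 s after agonist addition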
Target sequence (P11229 whole entry, looked up): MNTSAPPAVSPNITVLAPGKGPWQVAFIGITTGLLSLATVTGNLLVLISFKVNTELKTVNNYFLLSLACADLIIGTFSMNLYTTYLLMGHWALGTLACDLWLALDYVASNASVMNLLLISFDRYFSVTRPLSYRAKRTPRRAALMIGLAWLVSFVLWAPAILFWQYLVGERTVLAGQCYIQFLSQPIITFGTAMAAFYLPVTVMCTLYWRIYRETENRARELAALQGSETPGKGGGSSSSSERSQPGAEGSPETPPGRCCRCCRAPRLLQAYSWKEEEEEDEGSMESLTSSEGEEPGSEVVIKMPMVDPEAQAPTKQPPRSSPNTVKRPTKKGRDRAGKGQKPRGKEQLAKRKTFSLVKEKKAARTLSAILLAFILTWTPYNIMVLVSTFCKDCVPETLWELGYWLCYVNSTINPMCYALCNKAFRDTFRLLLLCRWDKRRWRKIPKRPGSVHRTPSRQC
CHO-K1 Ca antag: counter-screen for M1 antagonists: effect in parental CHO-K1 cells; ATP-induced calcium, Fluo-8 fluorescence; inhibition, % at 3 µM; 360,000 compounds, 0.6% hits;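 active = inhibition above a per-plate cutoff, the plate's mean sample inhibition plus 3 SD, cut at about 24% in these data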
M1 ag: agonists of human M1 muscarinic receptor; P11229; CHO-K1 hM1, Fluo-8 calcium fluorescence, agonist mode; 0% DMSO, 100% acetylcholine EC100; activation, % at 3 µM; 360,000 compounds, 0.33% hits;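 active = activation above the run's mean compound activation plus 3 SD, cut at about 16% in these data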;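 note: peak over basal fluorescence ratio within a 140 s kinetic read after compound addition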
M1 PAM: human CHRM1 positive allosteric modulation. P11229. CHO-K1 hM1, Fluo-8 calcium fluorescence, ACh EC20; 0% = ACh EC20, 100% = maximal ACh. activation, % at 3 µM. 360,000 compounds, 0.088% hits. AID 588819; in the data active = activation above about 19%, passing the limit was not always enough
CHO-K1 Ca ag: counter-screen for M1 agonists: effect in parental CHO-K1 cells; Fluo-8 calcium fluorescence; scaled to maximal ATP response, vehicle zero; activation, % at 3 µM; 360,000 compounds, 0.48% hits; AID 602248; in the data active = activation above about 15%;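 note: untransfected CHO-K1 host cells lacking M1 receptor as counterscreen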
Hits are given with their value. The list is not random: actives were taken first. Their share in the collection is about 2.3%.

Screening O=C(CC1NCCc2ccccc21)Nc1ccc(Oc2ccccc2)cc1 (stereo not drawn) returned M1 PAM parental inactive, M1 antag inactive, CHO-K1 Ca antag inactive, M1 ag inactive, M1 PAM inactive and CHO-K1 Ca ag 20.
`Cc1cc(=O)n2nc(N3CCCC(C(=O)N4CCOCC4)C3)sc2n1` (stereo not drawn) gave M1 PAM parental inactive, M1 antag inactive, CHO-K1 Ca antag inactive, M1 ag inactive, M1 PAM inactive and CHO-K1 Ca ag inactive.
For COc1cc2c(cc1OC)C(NNC(=O)c1ccc(Br)o1)=NC(C)(C)C2 the results were M1 PAM parental inactive, M1 antag inactive, CHO-K1 Ca antag inactive, M1 ag inactive, M1 PAM inactive and CHO-K1 Ca ag inactive.
Screening CCOC(=O)N1CCN(C(=O)c2ccc(N(Cc3ccccc3Cl)S(C)(=O)=O)cc2)CC1 returned M1 PAM parental inactive, M1 antag inactive, CHO-K1 Ca antag inactive, M1 ag inactive, M1 PAM 32 and CHO-K1 Ca ag inactive.
`O=C(c1ccc(Br)o1)N1CCN(C23CC4CC(CC(C4)C2)C3)CC1` gave M1 PAM parental inactive, M1 antag 67.1, CHO-K1 Ca antag inactive, M1 ag inactive, M1 PAM inactive and CHO-K1 Ca ag inactive.
Screening Cc1cc2ncn(CCC(=O)NC3CCCC3)c2cc1C returned M1 PAM parental inactive, M1 antag inactive, CHO-K1 Ca antag inactive, M1 ag inactive, M1 PAM inactive and CHO-K1 Ca ag 19.
`O=C(Nc1ccccc1)c1cc(C2CCCN(C(=O)C3CC3)C2)on1` (stereo not drawn) gave M1 PAM parental inactive, M1 antag inactive, CHO-K1 Ca antag inactive, M1 ag inactive, M1 PAM inactive and CHO-K1 Ca ag inactive.
Screening Cc1ccc(N(CC(=O)NC(C)(C)C)C(=O)CCC(=O)Nc2ccccn2)cc1 returned M1 PAM parental inactive, M1 antag inactive, CHO-K1 Ca antag inactive, M1 ag inactive, M1 PAM inactive and CHO-K1 Ca ag inactive.
`CCOc1ccc(-c2c(C(=O)N/N=C/c3ccc(O)cc3)nnn2-c2nonc2N)cc1` gave M1 PAM parental inactive, M1 antag inactive, CHO-K1 Ca antag inactive, M1 ag inactive, M1 PAM inactive and CHO-K1 Ca ag inactive.
O=C(c1ccco1)N1CCN(C/C=C/c2ccccc2)CC1 was read as M1 PAM parental inactive, M1 antag inactive, CHO-K1 Ca antag inactive, M1 ag inactive, M1 PAM inactive and CHO-K1 Ca ag inactive.
Screening COCCn1c(C)cc(C(=O)COc2ccc(N(C)S(=O)(=O)c3ccc(C)cc3)cc2)c1C returned M1 PAM parental inactive, M1 antag inactive, CHO-K1 Ca antag inactive, M1 ag inactive, M1 PAM inactive and CHO-K1 Ca ag inactive.
Cc1occc1C(=O)NNC(=O)c1ccc(S(=O)(=O)N(C)C)cc1 was read as M1 PAM parental inactive, M1 antag inactive, CHO-K1 Ca antag inactive, M1 ag inactive, M1 PAM inactive and CHO-K1 Ca ag inactive.
O=C(NCC(c1ccco1)N1CCCCC1)c1ccc(COc2ccc(Cl)cc2)cc1 (stereo not drawn) was read as M1 PAM parental inactive, M1 antag 80, CHO-K1 Ca antag inactive, M1 ag inactive, M1 PAM inactive and CHO-K1 Ca ag inactive.
`O=C(CNc1cccc(S(=O)(=O)N2CCCC2)c1)Nc1cccc(Br)c1` gave M1 PAM parental inactive, M1 antag inactive, CHO-K1 Ca antag inactive, M1 ag inactive, M1 PAM inactive and CHO-K1 Ca ag 19.
`CCCCN(C(=O)C1CC(=O)N(c2ccc(C)cc2)C1)c1c(N)n(CCC)c(=O)[nH]c1=O` (stereo not drawn) gave M1 PAM parental inactive, M1 antag inactive, CHO-K1 Ca antag inactive, M1 ag inactive, M1 PAM inactive and CHO-K1 Ca ag inactive.
CCOc1ccc(OCCC(=O)N(CCCOC)c2c(N)n(Cc3ccccc3)c(=O)[nH]c2=O)cc1 was read as M1 PAM parental inactive, M1 antag inactive, CHO-K1 Ca antag inactive, M1 ag inactive, M1 PAM inactive and CHO-K1 Ca ag inactive.
For CCC(=O)N1CCN(c2ccc(NC(=O)COc3ccccc3[N+](=O)[O-])cc2)CC1 the results were M1 PAM parental inactive, M1 antag 31, CHO-K1 Ca antag inactive, M1 ag inactive, M1 PAM inactive and CHO-K1 Ca ag inactive.
